Assay results: ChEMBL document CHEMBL1157539, “Thousands of chemical starting points for antimalarial lead identification” (Nature, 2010)

Assays:
Type in all cases: functional
Plasmodium falciparum [1] = experiment: GSK_TCMDC: Inhibition of Plasmodium falciparum 3D7 in whole red blood cells, using parasite LDH activity as an index of growth. Test compounds present at 2uM
Plasmodium falciparum [2] = experiment: GSK_TCMDC: Inhibition of Plasmodium falciparum Dd2 in whole red blood cells, using parasite LDH activity as an index of growth. Test compounds present at 2uM
HepG2 = experiment: GSK_TCMDC: Percent inhibition of human HepG2 cell line. Test compounds present at 10uM.

## O=C(O)C(F)(F)F.Oc1ccc(CCCNc2nc(NCc3cccc4ccccc34)nc(N3CCCNCC3)n2)cc1
Plasmodium falciparum [1]
  Inhibition: 96%
Plasmodium falciparum [2]
  Inhibition: 62%
HepG2
  Inhibition: 98%

## CCOC(=O)c1nc(-c2ccccc2)[nH]c1NC(=S)NC1CCCCC1
Plasmodium falciparum [1]
  Inhibition: 96%
Plasmodium falciparum [2]
  Inhibition: 1%
HepG2
  Inhibition: 6%

## O=C(O)C(F)(F)F.Oc1ccc(CC2CCCN(c3nc(NCCCOc4ccccc4-c4ccccc4)nc(N4CCNCC4)n3)C2)cc1 (stereo not given)
Plasmodium falciparum [1]
  Inhibition: 95%
Plasmodium falciparum [2]
  Inhibition: 77%
HepG2
  Inhibition: 56%

## CN1CCCC(CN2CCN(Cc3cccc(-c4ccc(-c5nc6cc(F)ccc6[nH]5)cc4)c3)CC2)C1.O=C(O)C(F)(F)F (stereo not given)
Plasmodium falciparum [1]
  Inhibition: 100%
Plasmodium falciparum [2]
  Inhibition: 100%
HepG2
  Inhibition: 78%

## O=C(Cn1c(CCc2cccc(F)c2F)nc(=O)c2cccnc21)N(Cc1ccc(-c2ccc(C(F)(F)F)cc2)cc1)C1CCN(C2CCSCC2)CC1.O=C(O)C(O)C(O)C(=O)O
Plasmodium falciparum [1]
  Inhibition: 100%
Plasmodium falciparum [2]
  Inhibition: 63%
HepG2
  Inhibition: 49%

## S=C(NCCCCCN1CCC(c2c[nH]c3ccccc23)CC1)Nc1cccc(I)c1
Plasmodium falciparum [1]
  Inhibition: 99%
Plasmodium falciparum [2]
  Inhibition: 14%
HepG2
  Inhibition: 69%

## Cc1ccc2c(c1[N+](=O)[O-])N=NCC2Oc1ccccc1 (stereo not given)
Plasmodium falciparum [1]
  Inhibition: 91%
Plasmodium falciparum [2]
  Inhibition: 19%
HepG2
  Inhibition: 16%

## CS(=O)(=O)CCNCc1ccc(-c2ccc3c(Nc4ccc(F)cc4Cl)ccnc3c2)o1
Plasmodium falciparum [1]
  Inhibition: 100%
Plasmodium falciparum [2]
  Inhibition: 98%
HepG2
  Inhibition: 29%

## CCOc1cccc(C(=O)Nc2cccc(CN3CCCN(Cc4ccc(O)cc4)CC3)c2)c1.O=C(O)C(F)(F)F
Plasmodium falciparum [1]
  Inhibition: 91%
Plasmodium falciparum [2]
  Inhibition: 31%
HepG2
  Inhibition: 23%

## COc1ccc(CCc2ccc(-c3c(C)[nH]c(C)c(Cl)c3=O)cc2)cc1
Plasmodium falciparum [1]
  Inhibition: 98%
Plasmodium falciparum [2]
  Inhibition: 97%
HepG2
  Inhibition: 0%
